In PubChem BioAssay (NCATS) one finds Potency and IC50 (viability decrease) data, which are given here for eleven molecules.

The structures appear in SMILES notation. Values joined by “and” are separate entries in the source; they are usually repeats but may differ in a detail not shown here. Equal entries are not always repeated. Records with an inconclusive call do not appear. Active and inactive are the calls of the source. The call rests on the fitted dose curve; in most records, active means well fitted curve in the direction sought with a large enough effect; inconclusive means small, poorly fitted or top-dose-only effect, or another doubt; inactive means no such curve, though single readings can be large; an effect the other way counts as inactive or inconclusive.

Experiment [1] can be described thus: Identifying Small Molecule Inhibitors of Pancreatic Cancer Stem Cells (SN12C, Spheroid) (AID 1259360). Further: potency means the concentration at half of the fitted maximal effect. The settings on record: Potency: SN12C spheroid viability. An outline of the steps:
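Spheroids grown 14 days in stem cell media on nonadherent hydrogel before screening; cells attached 4 h, then compound exposure 48 h at 37C, 5% CO2. CellTiter-Glo luminescence normalized to DMSO (no inhibition) and no-cell wells (full inhibition).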

The nature of experiment [2]: Identifying Small Molecule Inhibitors of Pancreatic Cancer Stem Cells (A278, Adherent) (AID 1259361).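 Further: viability read after 48 h compound exposure; nearly all actives have a fitted effect of over 35% in size.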 An outline of the steps: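 Viability is scored by CellTiter-Glo luminescence 48 h after dosing, expressed as percent activity against vehicle and no-cell references. Spheroid formats rely on cells cultured 14 days in stem cell media beforehand.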
Experiment [3] in a line: Identifying Small Molecule Inhibitors of Pancreatic Cancer Stem Cells (Panc1, Adherent) (AID 1259362). Further: potency means the concentration at half of the fitted maximal effect. As to conditions: Potency: viability. The procedure, abridged:
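Luminescent ATP readout (CellTiter-Glo) quantifies surviving cells after a 48 h drug incubation. Normalization uses DMSO wells as no inhibition and media-only wells as full inhibition; bortezomib served as positive control.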

The nature of experiment [4]: P-glycoprotein substrates identified in KB-8-5-11 adenocarcinoma cell line, qHTS therapeutic library screen (AID 1346987). Further: nearly all actives have a fitted effect of over 65% in size. Further: potency means the concentration at half of the fitted maximal effect. The procedure, abridged: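 KB-8-5-11: colchicine-selected sub-line of KB-3-1 over-expressing P-gp; assay medium lacked colchicine. 72 h drug exposure at 37 degree C, CellTiter-Glo.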
A short description of experiment [5]: NS1 protein of Zika virus - qHTS assay to identify small molecule inhibitors in human HEK 293 cells (AID 1347053). Further: nearly all actives have a fitted effect of over 55% in size. Further: potency means the concentration at half of the fitted maximal effect. An outline of the steps: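 HEK 293 cells pretreated with compound for 1 h, then infected with ZIKV MR766 (MOI 0.5) for 24 h at 37 C. NS1 detected by TR-FRET with two anti-NS1 antibodies; normalized to uninfected (0%) and infected (100%) wells.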

Experiment [6] can be described thus: qHTS of pediatric cancer cell lines to identify multiple opportunities for drug repurposing: Primary screen for TC32 cells (AID 1347089). Further: nearly all actives have a fitted effect of over 60% in size. Further: potency means the concentration at half of the fitted maximal effect. The procedure, abridged:
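qHTS, TC32, 48 h drug treatment, CellTiter-Glo luminescence as a proxy for metabolically active cells; primary top concentration 46 µM (MIPE 11-pt, NPC 8-pt); confirmatory 11-pt.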

A short description of experiment [7]: qHTS of pediatric cancer cell lines to identify multiple opportunities for drug repurposing: Primary screen for DAOY cells (AID 1347090). Further: potency means the concentration at half of the fitted maximal effect; nearly all actives have a fitted effect of over 55% in size. An outline of the steps: (§1)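 Eight- or eleven-point concentration series, 48 h treatment at 37 degrees C in growth media; readout CellTiter-Glo luminescence. Potency and efficacy were taken from the concentration-response curves.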

A short description of experiment [8]: qHTS of pediatric cancer cell lines to identify multiple opportunities for drug repurposing: Primary screen for BT-37 cells (AID 1347094). Further: potency means the concentration at half of the fitted maximal effect. An outline of the steps:
(§2)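 Following a 5-hour attachment period, cells at 500-1,000/well received compounds and were cultured for 48 hours. CellTiter-Glo was added and luminescence read to estimate viable, metabolically active cells.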

The nature of experiment [9]: qHTS of pediatric cancer cell lines to identify multiple opportunities for drug repurposing: Primary screen for NB-EBc1 cells (AID 1347095). Further: potency means the concentration at half of the fitted maximal effect. The procedure, abridged:
as §2

Experiment [10] in a line: qHTS of pediatric cancer cell lines to identify multiple opportunities for drug repurposing: Primary screen for SJ-GBM2 cells (AID 1347091). Further: potency means the concentration at half of the fitted maximal effect. An outline of the steps:
as §1

A short description of experiment [11]: qHTS of pediatric cancer cell lines to identify multiple opportunities for drug repurposing: Primary screen for A673 cells (AID 1347092). Further: potency means the concentration at half of the fitted maximal effect; nearly all actives have a fitted effect of over 45% in size. An outline of the steps:
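Luminescence from CellTiter-Glo, taken after 15 min at room temperature, served as the proxy for metabolically active cells following 48 h treatment. Both potency and efficacy were taken from curves fitted to the titration data.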

A short description of experiment [12]: qHTS of pediatric cancer cell lines to identify multiple opportunities for drug repurposing: Primary screen for SK-N-MC cells (AID 1347093). Further: potency means the concentration at half of the fitted maximal effect. An outline of the steps: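 Metabolically active cells were quantified by ATP-dependent luminescence (CellTiter-Glo, 15 min at room temperature) following 48 h treatment. Cells had been plated at 500-1,000 per well and settled for 5 h beforehand.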

A short description of experiment [13]: P-glycoprotein substrates identified in KB-3-1 adenocarcinoma cell line, qHTS therapeutic library screen (AID 1346986). Further: nearly all actives have a fitted effect of over 60% in size.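 Further: potency means the concentration at half of the fitted maximal effect; potency is for cytotoxicity meaning loss of cell viability.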 An outline of the steps: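 KB-3-1 parental cells and P-gp-overexpressing KB-8-5-11 (colchicine omitted during assay) plated at 500 cells/well, dosed in dose-response, incubated 72 h at 37 degree C. CellTiter-Glo luminescence read; KB-8-5-11 also tested with tariquidar.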

For `C1=CCOCc2cc(ccc2OCCN2CCCC2)Nc2nccc(n2)-c2cccc(c2)OCC1`, the Potency result in [1] was “inactive”. The IC50 (viability decrease) in experiment [2] is 2090 nM (active). Also, the Potency in [3] was 1870 nM (active); in [4], 3.32 µM (active); in experiment [5] it was 4180 nM (active); in experiment [6] it was 14700 nM (active); in experiment [7] it was 14800 nM (active); in [8], 12200 nM (active). Moreover, the Potency in experiment [9] was 7430 nM (active).

On to `C=CCn1c(=O)c2cnc(Nc3ccc(N4CCN(C)CC4)cc3)nc2n1-c1cccc(C(C)(C)O)n1`, for which the Potency is 1660 nM (active) in experiment [1]; 590 nM (active) in [3]; 3.72 µM (active) and 5.8 µM (active) in experiment [4]; 418 nM (active) in experiment [5]; 2620 nM (active) in [6]; 372 nM (active) in [7]. Moreover, the Potency in [10] was 166 nM (active); in experiment [11], 74.3 nM (active); in experiment [12], 83.3 nM (active); in [9], 209 nM (active). Besides, the IC50 (viability decrease) in experiment [2] is 590 nM (active).

For the molecule `COc1cc2ncnc(Nc3ccc(F)c(Cl)c3)c2cc1NC(=O)C=CCN1CCCCC1`, the Potency in experiment [1] was 29600 nM (active); in [3] it was 23500 nM (active); in [10], 8330 nM (active); in [11] it was 18700 nM (active); in experiment [8] it was 24300 nM (active); in experiment [9] it was 26400 nM (active). In addition, the IC50 (viability decrease) in experiment [2] is 16600 nM (active). Also, the Potency result in experiment [13], in [4] and in experiment [6] was “inactive” in each case.

For `COC(=O)[C@]12CCC(C)(C)C[C@@H]1[C@@H]1C(=O)C=C3[C@@]4(C)C=C(C#N)C(=O)C(C)(C)[C@@H]4CC[C@@]3(C)[C@]1(C)CC2`, the Potency is 2350 nM (active) in [1]; 2960 nM (active) in experiment [3]; 0.743 µM (active) in experiment [4]; 1320 nM (active) in experiment [5]; 590 nM (active) in experiment [7]; 235 nM (active) in experiment [10]. Also, the Potency in experiment [11] was 372 nM (active); in experiment [8], 685 nM (active); in experiment [9], 264 nM (active). The IC50 (viability decrease) in experiment [2] was 1050 nM (active).

For the molecule `C[C@@]12O[C@@H](C[C@]1(O)CO)n1c3ccccc3c3c4c(c5c6ccccc6n2c5c31)CNC4=O`, the Potency in experiment [1] is 23500 nM (active); in experiment [13], 206 nM (active); in experiment [4], 2.35 µM (active) and 1.46 µM (active); in experiment [5] it was 2640 nM (active); in experiment [6], 1860 nM (active); in experiment [7], 4690 nM (active). The Potency in experiment [10] is 235 nM (active); in experiment [12], 37.2 nM (active); in experiment [8], 4850 nM (active); in experiment [9], 1180 nM (active). Besides, the IC50 (viability decrease) in [2] is 1660 nM (active).

Turning to `C=CC(=O)Nc1cc2c(Nc3ccc(F)c(Cl)c3)ncnc2cc1OCCCN1CCOCC1`, the Potency in experiment [1] was 20900 nM (active); in experiment [7], 18700 nM (active); in [11], 4690 nM (active); in experiment [12], 2350 nM (active); in [8] it was 6850 nM (active); in experiment [9], 18700 nM (active). The IC50 (viability decrease) in [2] was 16600 nM (active). The Potency entry in experiment [13] and in [6] was “inactive” in each case.

For the molecule `CC1=C(CO)C(=O)O[C@@H]([C@@H](C)[C@H]2CC[C@H]3[C@@H]4C[C@H]5O[C@]56[C@@H](O)C=CC(=O)[C@]6(C)[C@@H]4CC[C@]23C)C1`, the Potency in experiment [1] was 1660 nM (active); in experiment [3], 2960 nM (active); in [5], 1480 nM (active); in experiment [6] it was 2340 nM (active); in [7], 743 nM (active); in [10], 372 nM (active). Besides, the Potency is 372 nM (active) in [11], 132 nM (active) in experiment [12], 2170 nM (active) in [8] and 469 nM (active) in experiment [9]. For the same molecule, in [2], the IC50 (viability decrease) is 662 nM (active).

For the molecule `C=CC(=O)Nc1cc2c(Nc3ccc(F)c(Cl)c3)ncnc2cc1C#CC(C)(C)N1CCN(C)CC1`, the Potency was 6620 nM (active) in experiment [1]; 11800 nM (active) in [3]; 9200 nM (active) in experiment [13]; 13200 nM (active) in [5]; 11700 nM (active) in [6]; 5900 nM (active) in [7]. The Potency is 1480 nM (active) in experiment [11], 3850 nM (active) in experiment [8] and 2960 nM (active) in experiment [9]. In addition, the IC50 (viability decrease) in [2] was 6620 nM (active).

Turning to `Nc1ccccc1NC(=O)c1ccc(CNC(=O)OCc2cccnc2)cc1`, the Potency result in experiment [1] and in [5] was “inactive” in each case. The IC50 (viability decrease) entry in [2] is “inactive”. The Potency in experiment [4] was 11.8 µM (active) and 9.2 µM (active); in experiment [6], 8290 nM (active); in [7], 4690 nM (active); in [10], 4180 nM (active); in experiment [11], 1480 nM (active); in experiment [12] it was 93.5 nM (active). Moreover, the Potency is 3850 nM (active) in experiment [8] and 1320 nM (active) in [9].

Regarding `CN(c1ncccc1CNc1nc(Nc2ccc3c(c2)CC(=O)N3)ncc1C(F)(F)F)S(C)(=O)=O`, the Potency is 20900 nM (active) in experiment [1]; 5170 nM (active) in experiment [13]; 11800 nM (active) in [5]; 13100 nM (active) in experiment [6]; 18700 nM (active) in [7]; 3320 nM (active) in experiment [10]. Besides, the Potency in [11] is 4690 nM (active); in experiment [12] it was 2960 nM (active); in experiment [8] it was 9680 nM (active); in experiment [9] it was 4690 nM (active). Also, in experiment [2], the IC50 (viability decrease) is 2960 nM (active).

Consider `Cc1cnc(Nc2ccc(F)cc2Cl)nc1-c1c[nH]c(C(=O)N[C@H](CO)c2cccc(Cl)c2)c1`, for which the Potency in experiment [1] was 23500 nM (active); in [3], 18700 nM (active); in [4] it was 23.5 µM (active); in [7], 7430 nM (active); in [11] it was 37.2 nM (active); in [12] it was 2350 nM (active). Moreover, the Potency in experiment [8] was 485 nM (active); in experiment [9], 833 nM (active). In addition, in [2], the IC50 (viability decrease) is 11800 nM (active). Also, in experiment [6], the Potency entry is “inactive”.
